Unmarked numbers belong to inactive results. How the calls were made is not given here.
test system: Aerobactin synthetase IucA (Klebsiella pneumoniae, hypervirulent); experiment: IucA enzyme inhibition, biochemical, LOPAC library, absorbance readout (AID 1346212); conditions: IucA enzyme assay, absorbance (OD) readout; stronger effect = lower value;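 tested at 8 µM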;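 further: 100% = no compound wells and 0% = no enzyme wells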

Row | SMILES | remaining activity
1 | CC(C)(C=O)Cc1cc(C(C)(C)C)c(O)c(C(C)(C)C)c1 | 115%
2 | Cn1c(=O)c2[nH]c(-c3ccc(S(=O)(=O)O)cc3)nc2n(C)c1=O | 117%
3 | O=c1c(O)c(-c2cc(O)c(O)c(O)c2)oc2cc(O)cc(O)c12 | 115%
4 | O=C(O)[C@@H]1C[C@@H](C(=O)O)N1 | 115%
5 | CC1(C)C(=O)N(CCN2CCC(C(=O)c3ccc(F)cc3)CC2)c2ccccc21 | 118%
6 | CCCCCCCCCCCCCCCC(=O)NCC(COP(=O)([O-])OCC[N+](C)(C)C)OCC (stereo not given) | 74.4%
7 | O=C(O)/C=C1\CCCc2ccccc2C1O (stereo not given) | 119%
8 | COc1cc2c(CCNC(C)=O)c[nH]c2cc1Cl | 115%
9 | CCC(=O)c1ccc2c(c1)N(CCCN(C)C)c1ccccc1S2 | 88.8%
10 | Cc1cc(C)c(/C=C2\C(=O)Nc3ccccc32)[nH]1 | 118%
11 | Cc1nc2c(OCc3ccccc3)cccn2c1CC#N | 126%
12 | CC1=C(/C=C/C(C)=C/C=C/C(C)=C/C(=O)Nc2ccc(O)cc2)C(C)(C)CCC1 | 97.1%
13 | CN(C(=O)CCCOc1ccc2[nH]c(=O)ccc2c1)C1CCCCC1 | 124%
14 | CCCn1cnc2c1c(=O)n(CCCCC(C)=O)c(=O)n2C | 93.8%
15 | OC[C@H]1O[C@@H](n2cnc3c(Nc4ccccc4)ncnc32)[C@H](O)[C@@H]1O | 89.3%
16 | C1CCC(N=C(NC23CC4CC(CC(C4)C2)C3)N2CCOCC2)CC1 | 122%
17 | C(=C\c1ccccc1)/CN1CCN(C(c2ccccc2)c2ccccc2)CC1 | 113%
18 | Cc1cccc(C)c1NC(=O)C(C)N (stereo not given) | 95.4%
19 | OC[C@H]1NC[C@@H](O)[C@@H]1O | 102%
20 | O=C1NC(=S)S/C1=C/c1cc(Br)ccc1OCc1ccccc1Br | 116%

Row | SMILES | remaining activity
21 | CC(C)NC[C@H](O)COc1cccc2ccccc12 | 92.7%
22 | N=S(=O)(O)Cc1noc2ccccc12 | 121%
23 | CCN1CCC[C@H]1CNC(=O)c1cc(S(N)(=O)=O)ccc1OC | 122%
24 | Cn1c(=O)c2c(nc(/C=C/c3cccc(Cl)c3)n2C)n(C)c1=O | 88.1%
25 | CC(C)Cn1cnc2c(N)nc3ccccc3c21 | 102%
26 | Cc1cc(C)c(NC(=O)C[C@H](CC(=O)O)c2cccc3ccccc23)c(C(=O)N2CCC3(CCCC3)CC2)c1 | 103%
27 | NC(N)=NC(=O)c1nc(Cl)c(N2CCCCCC2)nc1N | 120%
28 | NC1C=CC=C(C(=O)O)C1 (stereo not given) | 125%
29 | Cc1cccc(/C=C/c2ccccc2)n1 | 81%
30 | CC(/C=C/c1cccc(Oc2ccc(F)cc2)c1)N(O)C(N)=O (stereo not given) | 99.1%
31 | CN=c1nc(-c2ccccc2)n(-c2ccccc2)s1 | 109%
32 | c1ccc2c(c1)CCC[C@H]2Nc1nc2ccccc2[nH]1 | 109%
33 | O=[N+]([O-])c1ccc(CSc2ncnc3c2ncn3[C@@H]2O[C@H](CO)[C@@H](O)[C@H]2O)cc1 | 126%
34 | NCCNC(=O)c1ncsc1-c1cccc(F)c1 | 88.1%
35 | Cc1ccc([N+](=O)[O-])cc1S(=O)(=O)N(C)C | 108%
36 | Fc1cccc(/C=N/N=C/c2cccc(F)c2)c1 | 123%
37 | Oc1ccc(C2CNCCc3c2cc(O)c(O)c3Cl)cc1 (stereo not given) | 94.3%
38 | NC(N)=N/N=C/c1c(Cl)cccc1Cl | 87.5%
39 | CC[C@H](C)C(=O)O[C@H]1CCC=C2C=C[C@H](C)[C@H](CC[C@@H]3C[C@@H](O)CC(=O)O3)[C@H]21 | 118%
40 | Brc1ccc([C@H]2CN3CCSC3=N2)cc1 | 105%

From PubChem BioAssay
